Measured values published in the supplement of paper PMC7411640.
Counter-ions that a name gives are not always drawn.

What follows are compounds tested on MDA-MB-468 (assay: phospho-S6 immunofluorescence (DAPI-normalised), per-plate z-score; higher = higher phospho-S6 signal (less pathway suppression)). Conditions: co-treatment: lapatinib 1 uM; 24 h.
Procedure: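 GPCR-targeted compound library (MedChemExpress HY-L006) tested on MDA-MB-468 PTEN-null TNBC cells in 384-well plates at 0.1, 1 or 10 uM, combined with vehicle, GDC0941 450 nM or lapatinib 1 uM, for 24 h. Phospho-S6 (S240/244) immunofluorescence normalised to DAPI and expressed as a per-plate z-score; values are the mean of biological triplicates.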

Structure (SMILES)	phospho-S6 immunofluorescence (z-score)
CC(C)(C)C(=O)C(=Nc1ccc(Cl)cc1)NNc1ccc(Cl)cc1 (compound 10 µM)	-6.25
c1cc(CN2CCCNCCNCCCNCC2)ccc1CN1CCCNCCNCCCNCC1 [Plerixafor] (compound 10 µM)	0.01
CN1C2CCCC1CC(NC(=O)c1nn(C)c3ccccc13)C2 (stereo unspecified) [Granisetron (Hydrochloride)] (compound 10 µM)	0.62
COc1ccc2ccc(=O)oc2c1CC=C(C)C [Osthole] (compound 10 µM)	0.19
CCc1nc2c(C)nc(C)cc2n1-c1ccc(CCNC(=O)NS(=O)(=O)c2ccc(C)cc2)cc1 [Grapiprant] (compound 10 µM)	-0.15
COc1cc2nc(C3CC3)nc(N3CCN(c4ccccc4OC)CC3)c2cc1OC (compound 10 µM)	-0.08
COc1cc(N)cn[n+]1-c1ccccc1 [Amezinium (methylsulfate)] (compound 10 µM)	1.19
COc1cccc(CCc2ccccc2OCC(CN(C)C)OC(=O)CCC(=O)O)c1 (stereo unspecified) [Sarpogrelate (hydrochloride)] (compound 10 µM)	-0.51
N=C(N)NC(=O)Cc1c(Cl)cccc1Cl [Guanfacine (hydrochloride)] (compound 10 µM)	0.23
CCCC1O[C@@H]2C[C@H]3[C@@H]4CCC5=CC(=O)C=C[C@]5(C)[C@H]4[C@@H](O)C[C@]3(C)[C@]2(C(=O)CO)O1 (stereo partly specified) [Budesonide] (compound 10 µM)	-0.12
Clc1ccc2c(c1)CCc1cccnc1C2=C1CCNCC1 [Desloratadine] (compound 10 µM)	-1.96
